Consider 38 compounds from PubChem BioAssay (NCATS).

Activity calls are given as the source filed them. The call rests on the fitted dose curve.

For the test the following is noted: Ebola virus entry cell assay, ratio channel.
With `CCc1nc(N)nc(N)c1-c1ccc(Cl)cc1`, the outcome was inactive. By AC50 is commonly meant the concentration giving half of the maximal activity seen. As to `CC[C@@H]([C@H](C)O)n1ncn(-c2ccc(N3CCN(c4ccc(OC[C@@H]5CO[C@@](Cn6cncn6)(c6ccc(F)cc6F)C5)cc4)CC3)cc2)c1=O`, the AC50 is 8.91 µM (active).

On to `CN(C)[C@@H]1C(=O)C(C(N)=O)=C(O)[C@@]2(O)C(=O)C3=C(O)c4c(O)ccc(Cl)c4[C@@H](O)[C@H]3C[C@@H]12`, for which the result was inactive. The same measure, in the same setting: for `CN(CCOc1ccc(NS(C)(=O)=O)cc1)CCc1ccc(NS(C)(=O)=O)cc1` the value was “inactive”; for `CC(=O)Oc1cc2c(s1)CCN(C(C(=O)C1CC1)c1ccccc1F)C2` (stereo not drawn), “inactive”. With `CCOc1ccc2ccccc2c1C(=O)N[C@@H]1C(=O)N2[C@@H]1SC(C)(C)[C@@H]2C(=O)O`, the result was inactive. Consider `O=C1CCc2ccc(OCCCCN3CCN(c4cccc(Cl)c4Cl)CC3)cc2N1`, for which the AC50 was 14.1 µM (active). As for `CCOC(=O)N1CCC(=C2c3ccc(Cl)cc3CCc3cccnc32)CC1`, the outcome was inactive. With `CSc1ccc2c(c1)N(CCC1CCCCN1C)c1ccccc1S2` (stereo not drawn), the half-maximal activity concentration (AC50) was 6.31 µM (active). `Cc1cnc(C(=O)NCCc2ccc(S(=O)(=O)NC(=O)NC3CCCCC3)cc2)cn1`: the result was inactive. The same measure, in the same setting: for `CN(CCOc1ccc(CC2SC(=O)NC2=O)cc1)c1ccccn1` (stereo not drawn) the value was “inactive”; for `COc1c(C)c2c(c(O)c1C/C=C(\C)CCC(=O)O)C(=O)OC2`, “inactive”. In the case of `CN(C)C(=O)C(CCN1CCC(O)(c2ccc(Cl)cc2)CC1)(c1ccccc1)c1ccccc1`, the AC50 was 11.2 µM (active).

Turning to `Cc1cn([C@H]2C=C[C@@H](CO)O2)c(=O)[nH]c1=O`, the outcome was inactive. On to `Cc1ccc(O)c([C@H](CCN(C(C)C)C(C)C)c2ccccc2)c1`, for which the AC50 is 11.2 µM (active). For `COc1cc2c(cc1OC)[C@@H]1CC(=O)[C@@H](CC(C)C)CN1CC2`, the outcome was inactive. Regarding `Cc1ccc(C(=O)c2cc(O)c(O)c([N+](=O)[O-])c2)cc1`, the outcome was inactive. Consider `CCCCc1oc2ccc(NS(C)(=O)=O)cc2c1C(=O)c1ccc(OCCCN(CCCC)CCCC)cc1`, for which the AC50 is 3.16 µM (active). For `CCc1c2c(nc3ccc(OC(=O)N4CCC(N5CCCCC5)CC4)cc13)-c1cc3c(c(=O)n1C2)COC(=O)[C@]3(O)CC`, the result was inactive. Turning to `COC(=O)Nc1nc2ccc(C(=O)c3ccccc3)cc2[nH]1`, the concentration at half-maximal activity (AC50) was 5.62 µM (active). As for `C[C@@H](O[C@H]1OCCN(Cc2n[nH]c(=O)[nH]2)[C@H]1c1ccc(F)cc1)c1cc(C(F)(F)F)cc(C(F)(F)F)c1`, the outcome was inactive.

Consider `Fc1ccc([C@@H]2CCNC[C@H]2COc2ccc3c(c2)OCO3)cc1`, for which the half-maximal activity concentration (AC50) was 5.01 µM (active). With `CNCCC(Oc1ccc(C(F)(F)F)cc1)c1ccccc1` (stereo not drawn), the AC50 was 12.6 µM (active). With `Cc1ccc(S(=O)(=O)NC(=O)NN2CCCCCC2)cc1`, the result was inactive.

On to `C[N+]1(C)CCC(OC(=O)C(O)(c2ccccc2)C2CCCC2)C1` (stereo not drawn), for which the result was inactive.

With `CC1Cc2ccccc2N1NC(=O)c1ccc(Cl)c(S(N)(=O)=O)c1` (stereo not drawn), the result was inactive. The same measure, in the same setting: for `CC1(C)O[C@@H]2[C@@H](CO[C@@]3(COS(N)(=O)=O)OC(C)(C)O[C@@H]23)O1` the value was “inactive”. Same read-out and setting: with `COc1cc2nc(N3CCN(C(=O)C4COc5ccccc5O4)CC3)nc(N)c2cc1OC` (stereo not drawn) the entry was “inactive”; with `CC(C)NCC(O)COc1cccc2[nH]ccc12` (stereo not drawn), “inactive”. Turning to `CN(C)c1nc(N(C)C)nc(N(C)C)n1`, the outcome was inactive. Still for that read-out and setting: with `COc1ccccc1OCC(O)COC(N)=O` (stereo not drawn) the entry was “inactive”; with `COc1nc(N)nc2c1ncn2[C@@H]1O[C@H](CO)[C@@H](O)[C@@H]1O`, “inactive”. `Cc1ccccc1C(OCCN(C)C)c1ccccc1` (stereo not drawn): the AC50 was 8.91 µM (active). In the case of `CC(C)NCC(O)c1ccc(O)c(O)c1` (stereo not drawn), the outcome was inactive.

Consider `OC(CCN1CCCC1)(c1ccccc1)C1CCCCC1` (stereo not drawn), for which the AC50 was 20 µM (active).

Regarding `CN(C)CC/C=C1\c2ccccc2COc2ccccc21`, the AC50 is 25.1 µM (active). In the case of `NC[C@H](O)c1ccc(O)c(O)c1`, the outcome was inactive. Turning to `O=C1c2c(O)ccc(O)c2C(=O)c2c(NCCNCCO)ccc(NCCNCCO)c21`, the half-maximal activity concentration (AC50) was 5.01 µM (active).
